In the library only some 0.97% were active in any assay of this set; here they are far more common.
Mtb UGM inh = M. tuberculosis UGM enzyme inhibitors, primary screen, biochemical, fluorescence polarization, single point; UDP-galactopyranose mutase (Mycobacterium tuberculosis (strain ATCC 25618 / H37Rv)), …; purified UGM, fluorescence polarization probe displacement; inhibition, % at 10 µM; 320,000 compounds, 0.06% hits; AID 504406, 2011; in the data active = inhibition above about 10%, passing the limit was not always enough
Target sequence (P9WIQ1 whole entry, looked up): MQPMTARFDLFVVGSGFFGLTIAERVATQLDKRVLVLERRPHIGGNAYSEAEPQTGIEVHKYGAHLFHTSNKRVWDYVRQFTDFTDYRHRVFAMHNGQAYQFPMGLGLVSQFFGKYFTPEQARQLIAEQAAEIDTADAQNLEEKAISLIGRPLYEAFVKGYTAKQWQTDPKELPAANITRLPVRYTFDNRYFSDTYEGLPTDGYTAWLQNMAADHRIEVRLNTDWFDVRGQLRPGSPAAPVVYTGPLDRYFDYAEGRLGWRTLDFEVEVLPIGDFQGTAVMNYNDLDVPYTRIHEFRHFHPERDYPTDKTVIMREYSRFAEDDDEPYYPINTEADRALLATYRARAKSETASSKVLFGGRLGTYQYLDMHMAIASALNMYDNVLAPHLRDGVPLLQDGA
TcdB GH inh = TcdB glycohydrolase inhibitors, primary screen, biochemical, single point, plate reader. Toxin B (Clostridioides difficile), P18177. 350,000 compounds, 0.24% hits. AID 652162, 2013. inhibition, % at 9.99 µM. TcdB glycohydrolase enzymatic assay; in the data active = inhibition above about 10%
BioA inh = M. tuberculosis BioA enzyme inhibitors, primary screen, biochemical, plate reader, single point, HTS; 7,8-diaminopelargonic acid synthase BioA (Mycobacterium tuberculosis); purified M. tuberculosis BioA enzyme; inhibition, % at 9.99 µM; 360,000 compounds, 0.096% hits; in the data active = inhibition above about 40%
FadD28 FP inh = inhibitors of FadD28 bisubstrate probe binding, primary screen, biochemical, fluorescence polarization, single point; Mycobacterium tuberculosis FadD28 fatty-acid-AMP ligase; inhibition, % at 12.5 µM; 360,000 compounds, 0.22% hits; in the data active = inhibition above about 8.5%, passing the limit was not always enough
RecA splice inh = Mtb RecA intein splicing inhibitors, primary screen, biochemical, fluorescence, HTS; 290,000 compounds, 0.75% hits; inhibition, % (concentration not given with the values); cell-free RecA intein splicing; Protein RecA (Mycobacterium tuberculosis (strain ATCC 25618 / H37Rv)), P9WHJ3; AID 2221, 2009; in the data active = inhibition above about 30%;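 also: 0% = vehicle wells and 100% = reference inhibitor control wells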
Rv3671c inh = Rv3671c serine protease inhibitors, primary screen, biochemical, fluorescence polarization, M. tuberculosis H37Rv | P9WHR9 | 320,000 compounds, 0.048% hits | AID 2606, 2010 | inhibition, % at 5.96 µM; in the data active = inhibition above about 38%;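 also: extracellular domain of Rv3671c used as enzyme; 0% = enzyme with DMSO and 100% = no enzyme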
GFP chromo cs = counter-screen: blocks GFP chromophore formation, dose response, counter-screen, biochemical, fluorescence, homogeneous; EC50, µM; 2,100 compounds, 83% hits; AID 434968, 2010; cell-free GFP chromophore formation; shares compounds with RecA splice inh; call rule not given here
The depositor's hits bear a star.

Screening Cc1[nH][nH]c(=O)c1C(c1ccc(O)c(Br)c1)c1c(C)[nH][nH]c1=O returned Mtb UGM inh 1, TcdB GH inh -2, BioA inh -1, FadD28 FP inh -1, RecA splice inh 98*, Rv3671c inh -3 and GFP chromo cs 0.46*.
Screening Cc1[nH]n(-c2ccccc2)c(=O)c1C(c1cccc([N+](=O)[O-])c1)c1c(C)[nH]n(-c2ccccc2)c1=O returned Mtb UGM inh -2, TcdB GH inh -1, FadD28 FP inh 4, RecA splice inh 85*, Rv3671c inh -50 and GFP chromo cs 4.8*.
For CCOC(=O)c1c(OCC)[nH]c2c1cc(O)c1ccccc12 the results were Mtb UGM inh -1, BioA inh 4, FadD28 FP inh 6, RecA splice inh 95*, Rv3671c inh 16 and GFP chromo cs 4.3*.
CCn1nc(/C=C/c2ccccc2)nc2c(=O)n(C)c(=O)nc1-2 was read as TcdB GH inh -1, FadD28 FP inh 3, RecA splice inh 79* and GFP chromo cs 0.31*.
`O=C(NC1Cc2ccccc2C1)[C@H]1[C@H](CO)[C@H]2Cn3c(cccc3=O)[C@H]2N1C(=O)C1CCC1` gave TcdB GH inh 0 and BioA inh -1.
For O=C1c2ccccc2C(=O)C12OC2c1ccc(Cl)cc1 (stereo unspecified) the results were Mtb UGM inh -1, RecA splice inh 72*, Rv3671c inh -87 and GFP chromo cs >38.
O=C1OCC2=Nc3cccc4cccc(c34)N12 was read as TcdB GH inh 1.
For Cc1ccc(S(=O)(=O)/N=C2/C=C(C3C(=O)CC(C)(C)CC3=O)C(=O)c3ccccc32)cc1 the results were Mtb UGM inh 4, FadD28 FP inh 0, RecA splice inh 85*, Rv3671c inh -38 and GFP chromo cs 9.9*.
Nc1c(C(=O)O)ccc2c1C(=O)c1ccccc1C2=O was read as Mtb UGM inh 0, TcdB GH inh 1, FadD28 FP inh 2, RecA splice inh 11 and Rv3671c inh -8.
For Cc1ccc(S(=O)(=O)N(C(=O)c2ccncc2)c2ccc(OC(=O)c3ccncc3)c3ccccc23)cc1 the results were Mtb UGM inh 5, TcdB GH inh 0, FadD28 FP inh -1, RecA splice inh 47*, Rv3671c inh -10 and GFP chromo cs 0.75*.
`Nc1c(O)cccc1C(=O)O` gave Mtb UGM inh 0, TcdB GH inh -11, BioA inh -1, FadD28 FP inh -1, RecA splice inh 71*, Rv3671c inh -64 and GFP chromo cs 6.1*.
`COC(=O)c1ccc(C(=O)OC)c(-n2c(=O)c3ccccc3c3ccccc3c2=O)c1` gave Mtb UGM inh 0, TcdB GH inh 0, BioA inh 6, FadD28 FP inh -1, RecA splice inh 40*, Rv3671c inh -11 and GFP chromo cs 25*.
`C[C@@H]1CCCCO[C@@H](CN(C)C(=O)Nc2ccc3c(c2)OCO3)[C@@H](C)CN([C@H](C)CO)C(=O)c2cc(NC(=O)CCCCCC(=O)Nc3ccccc3N)ccc2O1` gave TcdB GH inh 1 and BioA inh -2.
`Cc1[nH]nc2c1C(c1c[nH]c3ccccc13)C(C#N)=C(N)O2` (stereo unspecified) gave Mtb UGM inh 4, TcdB GH inh 0, BioA inh 1, FadD28 FP inh -1, RecA splice inh 90*, Rv3671c inh 1 and GFP chromo cs 7.5*.
O=C1c2ccccc2C(=O)C12OC(c1ccccc1)C1(C(=O)c3ccccc3C1=O)C2c1ccc([N+](=O)[O-])cc1 (stereo unspecified) was read as Mtb UGM inh 3, BioA inh 0, FadD28 FP inh 1, RecA splice inh 2 and Rv3671c inh -12.
Screening CCOC(=O)C1=C(O)c2ccccc2C(=O)/C1=C\c1ccc(CC)cc1 returned Mtb UGM inh 0, BioA inh 1, FadD28 FP inh 0, RecA splice inh 49*, Rv3671c inh -76 and GFP chromo cs 5.1*.
Screening C[C@H]1CN([C@@H](C)CO)C(=O)c2cc(C#Cc3cccnc3)cnc2O[C@@H]1CN(C)Cc1ccncc1 returned BioA inh 14.
For CC(C)NC(=O)Nc1ccc2c(c1)C(=O)N([C@H](C)CO)C[C@@H](C)[C@@H](CN(C)CC1CCCCC1)OCCCC[C@H](C)O2 the results were TcdB GH inh 0 and BioA inh 1.
`O=C1c2cc(F)ccc2-n2c1nc1ccccc1c2=O` gave Mtb UGM inh -2, TcdB GH inh 1, FadD28 FP inh -2, RecA splice inh 94*, Rv3671c inh 6 and GFP chromo cs >38.
`C[C@@H]1CN([C@@H](C)CO)C(=O)c2cc(NC(=O)NC3CCCCC3)ccc2O[C@@H](C)CCCCO[C@@H]1CN(C)S(=O)(=O)c1ccc(F)cc1` gave TcdB GH inh 0 and BioA inh 1.
Screening COCC(=O)N1C[C@@H](C)[C@@H](OC)CN(C)C(=O)c2cc(NC(=O)C3CCC3)ccc2OC[C@H]1C returned TcdB GH inh -1 and BioA inh -3.
`COc1cccc(NC(=O)c2nc(S(C)(=O)=O)ncc2Cl)c1` gave Mtb UGM inh 0, TcdB GH inh 3, BioA inh 0, FadD28 FP inh -3, RecA splice inh 63*, Rv3671c inh -3 and GFP chromo cs 25*.
`CCN(CC)CCNc1cccc2sc3ccccc3c(=O)c12` gave TcdB GH inh 2, BioA inh -1 and FadD28 FP inh -1.
CCOC(=O)CCS(=O)(=O)c1nc(-c2ccccc2)cc(C(F)(F)F)n1 was read as Mtb UGM inh 0, BioA inh 10, FadD28 FP inh -4, RecA splice inh 78*, Rv3671c inh -5 and GFP chromo cs 7.2*.
For COC(=O)C1=C(c2ccc(F)cc2OCc2ccccc2)C[C@@H]2CC[C@H]1N2C(=O)NCCOc1ccc(OC)cc1 the results were Mtb UGM inh 6, TcdB GH inh 1, BioA inh -1, FadD28 FP inh -1 and Rv3671c inh -7.

Screens from PubChem.
